Compound activity as filed in PubChem.
Shown are actives, neighbours in structure and some others; about 4.6% of the full set was active somewhere.
Epigenetic reg: derepresses silenced GFP reporter in murine cells | murine LDR cells, GFP reporter derepression, 30 h | Potency, µM (series often up to 53.9 µM), for the others: top-dose GFP activation, actives largely listed as activators | 0.2% of 280,000 active | AID 1865; active = well fitted activation curve with a large enough effect; inconclusive = small, poorly fitted or top-dose-only effect; also: potency is read from the fitted curve at half-maximal effect; % of control where 0% means no effect; nearly all actives have a fitted effect of over 60% in size
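Derepression of a silenced CMV-GFP reporter in murine LDR cells is scored by enumerating GFP-positive cells with a laser-scanning microplate cytometer after 30 hours of treatment at 37 C.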
D1 antagonist: human D1 dopamine receptor antagonism; activity change, negative = inhibition, % at 10 µM; 3.2% of 360,000 active; P21728; HEK293 TREx D1 cells, calcium flux, dopamine EC80; active compounds read low; AID 504652; in the data active = activity change below about -30%; also: % is scaled to controls: 0 for no effect and ±100 for the full control effect
Target sequence (P21728 whole entry, looked up): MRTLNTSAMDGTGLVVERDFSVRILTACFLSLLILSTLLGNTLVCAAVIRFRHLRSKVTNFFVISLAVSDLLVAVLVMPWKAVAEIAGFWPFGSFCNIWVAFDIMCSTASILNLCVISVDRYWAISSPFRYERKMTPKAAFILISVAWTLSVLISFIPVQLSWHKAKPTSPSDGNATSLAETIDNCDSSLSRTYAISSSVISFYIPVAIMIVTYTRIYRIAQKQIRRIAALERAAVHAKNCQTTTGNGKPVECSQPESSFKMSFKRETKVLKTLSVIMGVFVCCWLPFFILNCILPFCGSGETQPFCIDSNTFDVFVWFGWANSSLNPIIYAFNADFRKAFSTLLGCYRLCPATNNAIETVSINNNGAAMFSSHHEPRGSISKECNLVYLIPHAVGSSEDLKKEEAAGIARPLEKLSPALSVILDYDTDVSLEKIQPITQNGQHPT
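Inducible Hek293 Trex D1 cells (tetracycline, overnight, 30 C). Calcium dye 30–90 min RT. Antagonist mode: EC80 dopamine added after 180 s compound read.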
D1 PAM: human D1 dopamine receptor positive modulation. potentiation, % at 10 µM. P21728. HEK293 TREx D1 cells, calcium flux, dopamine EC20 potentiation. 0.036% of 360,000 active; in the data active = potentiation above about 30%; also: 0% is about no effect
TRHR ag: agonists of human TRH receptor. 0.18% of 360,000 active. activation, % at 2 µM. P34981. TRHR cells, calcium flux fluo-8, FDSS agonist mode; also: 0% is about no effect
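TRHR-expressing cells, plated overnight in medium with 10% serum, were loaded with fluo-8 calcium dye at room temperature. After a 10 s baseline, library compound was pin-added and calcium release was recorded kinetically (ex 480/em 530) as agonist response.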
D1 agonist: agonists of human D1 dopamine receptor; P21728; AID 504660; HEK293 T-REx D1 cells, calcium flux, agonist mode; activation, % at 2 µM; 1% of 360,000 active; also: 0% is about no effect
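Agonism was scored from calcium flux recorded over 180 s (1 read/s) after pintool compound addition, following a 10-cycle baseline. Cells were inducible force-coupled HEK293 TREx D1, plated overnight at 30 C and loaded with no-wash calcium dye.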
TRHR PAM: allosterically enhances the human TRH receptor; P34981; TRHR cells, fluo-8 calcium fluorescence, EC20 TRH enhancement; enhancement, % at 2 µM; 0.66% of 360,000 active; in the data active = enhancement above about 30%; also: 0% is about no effect
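Enhancer read-out: after compound pinning and an initial kinetic agonist-mode read, an EC20 of TRH (10 nM final) was injected and fluo-8 calcium signal (Ex 480/Em 530) followed at 1 s/cycle for 100 cycles in TRHR-expressing cells.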
The depositor's hits bear a star; ? = inconclusive; / = not tested or not shown; [ ] = remark or other dose. Rule as the data show it, unless noted: active = activation above about 30%; inactive = the rest.

SMILES	Epigenetic reg	D1 antagonist	D1 PAM	TRHR ag	D1 agonist	TRHR PAM
CCC(=O)N1c2ccc(S(=O)(=O)N3CCCCCC3)cc2CC1C (centres undefined)	0.2%	-20.2	-1.2	0.4	4.6	6.5
CCc1ccccc1N1C(=O)N(Cc2ccccc2C)c2ccccc2S1(=O)=O	-0.2%	0.5	-2.2	0.0	3.0	26.8
Cc1ccc(/C=C2/NC(=O)N(Cc3ccccc3F)C2=O)s1	3.55µM*	8.9	-4.4	13.6	43.5*	-1.4
CC1CCN(c2ccc3c(c2)S(=O)(=O)c2cccc(C(=O)NCc4ccc(F)cc4)c2C3=O)CC1	/	-19.5	-2.3	78.2*	336.7*	7.5
Cc1ccc2cc(CCNC(=O)c3cccc([N+](=O)[O-])c3)c(=O)[nH]c2c1	1.5%	-15.1	4.2	0.0	0.8	-4.2
Cc1cc(C)n(CCCNC(=O)c2ccco2)n1	/	-31.0*	-6.2	-0.3	0.9	-4.8
CCc1ccc(-c2[nH]c3c(c2-c2sc(C)c(C(=O)OC)c2O)c(=O)n(C)c(=O)n3C)cc1	-1.6%	8.6	0.8	4.9	7.1	5.2
CO[C@@H]1COC(=O)CCC[C@@H](C)[C@H](OC)COC(=O)CCC[C@H]1C	0.8%[10.1 µM]	/	/	/	/	/
COc1ccc(CNC(=O)CC(C)n2nc(C)cc2C)cc1 (centres undefined)	7.2%	-6.3	0.8	0.5	2.3	4.6
CCN1C(=O)/C(=C/N2CCc3ccccc32)SC1=S	2.2%	-19.2	0.1	0.9	2.0	1.3
O=C(c1ccco1)n1nc(-c2ccccc2)nc1NCc1ccccc1Cl	0.0%	-11.6	-2.6	1.1	0.5	7.2
O=C(NCc1ccccc1)c1nc(S(=O)(=O)Cc2ccc(F)cc2)ncc1Cl	?	-45.6*	-2.5	-1.7	1.4	-10.9
CN1/C(=C\C(=O)c2cccc(S(=O)(=O)N3CCCCC3)c2)C(C)(C)c2ccccc21	0.0%	-4.5	-6.6	0.5	1.4	30.2*
O=C(CNS(=O)(=O)c1ccccc1F)NNC(=O)c1ccc(Br)cc1	/	-0.5	0.1	-0.4	2.8	31.7*
Cc1cccc(-c2cc(=O)c3cc(Br)ccc3o2)c1	0.3%	/	/	/	/	/
CC(NC(=O)c1ccco1)C(=O)N1CCN(C(c2ccccc2)c2ccccc2)CC1 (centres undefined)	/	-32.2*	1.2	-0.2	0.6	-0.1
CSC1=N/C(=C\c2ccccc2C)C(=O)S1	2.3%	5.3	2.9	0.9	3.3	32.0*
O=C1CC(c2ccc(F)cc2)Sc2nc(C34CC5CC(CC(C5)C3)C4)nn21 (centres undefined)	1.1%	-52.2*	-8.2	0.1	2.1	29.6
COc1ccc(-c2cc(C(=O)OC3CCOC3=O)c3ccccc3n2)cc1 (centres undefined)	2.1%	-32.4*	-5.2	0.6	2.2	-0.3
COc1ccc(Cl)cc1NC(=O)NCC1CCN(Cc2cc(C)ccc2C)CC1	/	-31.3*	-9.4	1.3	29.7	1.1
CC(NC(=O)CSc1nc(-c2cccc(Cl)c2)nc2cc(=O)[nH]n12)c1nc2ccccc2n1C (centres undefined)	-3.9%	-16.7	-0.3	-0.1	4.6	-0.5
CCOC(=O)CSc1nc2sc3c(c2c(=O)n1Cc1ccccc1)CCC(C(C)(C)C)C3 (centres undefined)	-1.6%	-5.6	1.6	0.9	0.1	-0.8
Cc1ccc(CN(Cc2cccn2-c2nnc(N3CCCC3=O)s2)C(=O)Nc2ccccc2Cl)cc1	2.5%	-68.9*	-3.5	1.5	2.0	3.1
O=P(O)(CCc1ccccn1)CN1CCCCC1	-0.7%	-31.9*	-3.9	-0.3	0.6	-8.9
Cc1ccc(CNCc2cccn2-c2nnc(N3CCCC3)s2)cc1	-0.4%	3.4	-6.5	-1.3	24.1	3.7
SMILES	Epigenetic reg	D1 antagonist	D1 PAM	TRHR ag	D1 agonist	TRHR PAM
CCN1CCN(c2c(/C=C3\SC(=S)N(Cc4ccco4)C3=O)c(C)c(C#N)c(=O)n2C)CC1	7.08µM*	-4.2	-5.5	-0.6	234.9*	32.2*
CCCC(=O)N(c1ccc2oc3c(c2c1)CCCC3)S(=O)(=O)c1cc(C)ccc1C	-0.3%	-45.9*	-2.9	0.6	1.5	-1.6
CCOc1ccc(NC(=O)Cn2c(=O)n(Cc3ccco3)c(=O)c3ccc(C(=O)NC4CCCC4)cc32)cc1	?	-6.6	3.0	0.4	0.4	-5.4
Cc1cccc(NC(=S)NC(=O)Cc2ccccc2)c1C	/	6.2	-2.8	11.5	65.5*	-5.0
O=C(NNC(=O)c1ccc(Cl)c(Cl)c1)c1cccnc1	/	-73.6*	-13.7	0.3	1.0	-5.3
Cc1cc(SCC(=O)N/N=C/c2ccc(O)c(O)c2)c(C)cc1Br	8.5%	-31.7*	-4.8	0.8	2.2	-2.0
O=C(CSc1nc2cc(C(=O)NC3CCCC3)ccc2c(=O)n1CC1CCCO1)c1cccc(Cl)c1 (centres undefined)	?	-36.9*	-3.8	0.4	5.9	-0.9
O=[N+]([O-])c1ccc(O)c(N=Cc2sc3ccccc3c2O)c1	0.1%	16.1	2.1	17.0	27.2	-0.5
CCOC(=O)c1cnc2c(Cl)cc(Cl)cc2c1Nc1ccccc1OC	-2.1%	12.1	1.5	-0.4	0.2	2.9
Cc1cc(=O)[nH]c(-n2[nH]c3c(c2=O)CCCC3)n1	4.3%	-37.2*	-3.5	-0.4	21.1	0.8
CC(C)(C)n1cnnc1Sc1ncccc1[N+](=O)[O-]	-1.1%	-31.8*	11.0	0.6	2.8	2.8
COc1cc(C2C(C(C)=O)=C(O)C(=O)N2Cc2ccccc2)ccc1O (centres undefined)	/	-31.6*	-5.0	-0.3	2.2	6.0
CCCNC(=O)c1ccc(N2CCC3(CC2)CC(c2cccc(Br)c2)=NO3)c([N+](=O)[O-])c1	/	-43.7*	-5.9	0.3	1.2	9.4
Fc1cccc(Cl)c1Cn1nnc(-c2ccc(N3CCOCC3)cc2)n1	0.0%	-35.8*	-2.1	-0.7	5.6	4.2
Brc1ccccc1OCCCCCN1CCCC1	0.0%	-3.0	-7.6	-1.0	1.1	1.5
Cc1cc(-c2ccccc2)n2nc(-c3cccc(Br)c3)cc2n1	-0.8%	-18.4	2.6	-0.4	6.4	0.3
O=C(Nc1ccccc1C(=O)N1CCCC1)c1ccc(Cl)cc1Cl	/	-29.2	-5.8	0.5	1.0	-6.2
COc1cc(/C=C2\SC(=S)N(N3CCOCC3)C2=O)ccc1O	1.9%	-17.9	-2.6	21.1	30.2*	0.2
